# Experiments:
# Format in all cases: functional
# [1] = target: Solute carrier family 2, facilitated glucose transporter member 1 (Homo sapiens) (UniProt P11166); assay: ST_JUDE_LEISH: Cytotoxicity at 2uM final concentration against transgenic Leishmania Mexicana promastigotes LmGLUT1 that are glucose transport deficient and complemented with the human glucose transporter GLUT1. Activity is measured by DNA content using SYBR green in vitro
# [2] = target: Hexose transporter 1 (Plasmodium falciparum) (UniProt O97467); assay: ST_JUDE_LEISH: Cytotoxicity at 2uM final concentration against transgenic Leishmania Mexicana promastigotes LmPfHT that are glucose transport deficient and complemented with the Plasmodium falciparum hexose transporter. Activity is measured by DNA content using SYBR green in vitro
# [3] = target: Glucose transporter (Leishmania mexicana) (UniProt O61059); assay: ST_JUDE_LEISH: Cytotoxicity at 2uM final concentration against transgenic Leishmania Mexicana promastigotes LmGT2 that are glucose transport deficient and complemented with the L. Mexicana glucose transporter 2. Activity is measured by DNA content using SYBR green in vitro
# Sequence of Solute carrier family 2, facilitated glucose transporter member 1 (Homo sapiens) (P11166 whole entry): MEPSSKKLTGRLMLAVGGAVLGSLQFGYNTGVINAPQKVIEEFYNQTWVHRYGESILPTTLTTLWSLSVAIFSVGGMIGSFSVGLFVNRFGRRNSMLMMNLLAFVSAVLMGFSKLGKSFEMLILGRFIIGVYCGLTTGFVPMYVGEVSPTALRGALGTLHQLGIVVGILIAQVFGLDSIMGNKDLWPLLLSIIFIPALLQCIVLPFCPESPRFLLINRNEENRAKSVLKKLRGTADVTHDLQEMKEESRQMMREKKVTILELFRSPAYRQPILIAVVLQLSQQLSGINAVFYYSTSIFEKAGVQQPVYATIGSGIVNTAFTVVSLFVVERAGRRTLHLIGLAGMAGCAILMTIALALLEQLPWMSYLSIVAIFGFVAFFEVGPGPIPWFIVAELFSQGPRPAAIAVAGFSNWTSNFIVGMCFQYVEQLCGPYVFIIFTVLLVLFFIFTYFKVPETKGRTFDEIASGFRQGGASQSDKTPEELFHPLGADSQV
Structure (SMILES),inhibition [1] [%],inhibition [2] [%],inhibition [3] [%]
Nc1nc(N)c2c(ccc3c2ccn3Cc2cccc(F)c2)n1,102,104,99.8
CC1(C)N=C(N)N=C(NOCc2ccc(Cl)c(Cl)c2)N1,1.06,1.13,1.84
O=C(/C=C/c1ccc(Cl)c(Cl)c1)NC1CCC(CN2CCC(c3nc4cc(O)ccc4[nH]3)CC2)CC1 (configuration not stated),2.81,3.99,2.71
COc1cc(/C=C/C(=O)NCC(CCNc2cc(=O)c3ccccc3[nH]2)NCc2cc(Br)cc(Br)c2)cc(OC)c1 (configuration not stated),2.85,3.71,2.37
CN(CC(=O)Nc1cc(C(F)(F)F)ccc1-n1cncn1)Cc1ccc2ccccc2c1,2.14,1.25,1.8
Cc1cccc(C(=O)Nc2ccnc(N3CCCN(Cc4cccc(O)c4)CC3)c2)c1,-0.1,1.14,-0.7
CCOC(=O)c1cnc2c(C(F)(F)F)cccc2c1Nc1ccc(O)cc1,10.8,8.44,9.59
O=C(/C=C/c1ccc(Cl)c(Cl)c1)NCCCCCN1CCC(CCNC(=O)Cc2ccc(Cl)cc2)CC1,1.7,0.82,4.06
CO/C(=C\C=C\c1cc2cc(Cl)c(Cl)cc2[nH]1)C(=O)NC1CCN(CCOc2ccccc2)CC1,8.51,7.84,0.9
Cc1c(C)c2c(c(C)c1O)CCC(C)(CCC(=O)O)O2 (configuration not stated),0.86,2.15,1.82
Cc1noc(C)c1-c1ccc2c(Nc3ccccc3N3CCOCC3)c(C(=O)NCc3ccccc3)cnc2c1,8.19,5.91,1.84
CC1CCCCC1N(C)C1CCN(CCCNC(=O)C=Cc2ccccc2Cl)CC1 (configuration not stated),-0.22,-0.24,-0.58
O=C(Cn1c(CCc2cccc(F)c2F)nc(=O)c2ccccc21)N(CCN1CCCC1)Cc1ccc(-c2ccc(C(F)(F)F)cc2)cc1,0.45,0.38,-4.3
Cc1ccc(N2CCN(CCCCNC(=O)c3ccc(NC(=O)c4ccc(Cl)cc4)cc3)CC2)c(C)c1,3.93,5.9,2.64
O=[N+]([O-])c1ccc(C(O)P(=O)(c2ccccc2)c2ccccc2)cc1 (configuration not stated),-0.33,-0.85,-0.11
Nc1ncnc2c1ncn2C(CO)Cc1ccc(O)cc1 (configuration not stated),9.32,6.45,8.36
Fc1ccc2[nH]c(-c3ccccc3)nc2c1CN1CCC(N2CCCC2)CC1,-0.78,0.83,2.29
COc1ccc(CCN(C)CCOc2ccc(NC(=O)c3cccc4c(=O)c5cc(SC)ccc5[nH]c34)cc2)cc1OC,9.29,8.61,6.56
COc1cc2nc(NCC3CCN(c4nc(N)c5cc(OC)c(OC)cc5n4)CC3)nc(N)c2cc1OC,3.62,2.73,3.28
N=C(N)Nc1nc(-c2cc(NC(=O)C(F)(F)F)cc([N+](=O)[O-])c2)cs1,0.23,0.51,1

Structure (SMILES),inhibition [1] [%],inhibition [2] [%],inhibition [3] [%]
CC(=O)Nc1nc(C(=O)Nc2cccc(-c3cccc(-c4nc5cccc(C)c5[nH]4)c3)c2)cs1,6.67,1.89,14.6
CC(C)(C)c1ccc(OCCCON2C(=N)N=C(N)NC2(C)C)c(C(C)(C)C)c1,1.15,0.14,1.14
CN1CCN(CC(=O)Nc2cccc(-c3ccc(-c4nc5cc(C(F)(F)F)ccc5[nH]4)s3)c2)CC1,1.78,2.7,4.37
NC1=NC(c2ccccc2)(c2ccccc2)C(=O)N1CCOc1ccccc1,1.06,0.96,2
Cc1ccc(NC(=O)c2ccc(CN3CCCN(Cc4cccc(C#N)c4)CC3)cc2)cc1F,4.02,2.41,2.02
Cn1c(NC(=O)C2CCC(CNC(=O)c3ccc(O)c(-c4ccc(Cl)c(Cl)c4)c3)CC2)nc2ccccc21 (configuration not stated),0.88,0.39,0.36
NC1CCN(Cc2cccc(-c3cccc(-c4nc5ccccc5[nH]4)c3)c2)C1 (configuration not stated),2.17,3.31,1.15
CC(C)NCc1cccc(-c2ccc(NC(=O)c3cccc(C#N)c3)cc2)c1,0.25,0.74,2.32
CN1CCCN(Cc2ccc(-c3cccc(NC(=O)c4ccc(Cl)cc4)c3)cc2)CC1,3.92,0.88,0.76
Cc1nc(C)c(-c2ccc(Cl)cc2)c(O)c1I,4.26,2.05,2.3
COc1cc(Nc2nccn3c(-c4ccsc4)cnc23)cc(OC)c1OC,7.63,5.81,4.31
C(=Cc1ccccc1)C=NN=c1cc[nH]c2ccccc12,-0.05,1.5,-2.14
CC(C)(C)c1ccc2[nH]c(-c3ccc(/C=C/C(=O)NC4CCN(Cc5ccccc5)CC4)cc3)nc2c1,9.73,10.5,7.5
CC(CC(=O)NCC1(c2ccc(F)cc2Cl)CCOCC1)C(=O)c1ccc(Cl)cc1 (configuration not stated),0.34,1.23,1.88
COc1ccc(CNCc2ccc(-c3ccc(-c4nc5ccccc5[nH]4)cc3)cc2)cc1,17.8,14.9,10.5
COc1ccc(-c2nc3c(NCc4ccccc4)nccc3[nH]2)c(OC)c1,4.06,4.06,2.67
O=C(Nc1cccc(-c2ccc(CN3CCCC3)cc2)c1)c1ccc(F)cc1,-0.73,0.3,0.64
COc1cccc(Nc2nc(NCCO)c3ccccc3n2)c1,14.8,15,5.17
COc1ccc(C(=O)Nc2ccc3oc(-c4ccc(C(F)(F)F)cc4)cc3c2)cc1CCCN(C)C,1.78,2.26,0.34

# From ChEMBL document CHEMBL3433997, “St. Jude Leishmania screening dataset” (2016)
